The list is not random: actives were taken first. Their share in the collection is about 7.4%.
FLuc counter = qHTS profiling assay for firefly luciferase inhibitor/activator using purifed enzyme and Km concentrations of substrates (counterscreen for miR-21 project). hit rate 6.9% among 360,000. Luciferin 4-monooxygenase (Photinus pyralis), P08659. purified FLuc, Km substrates, luminescence inhibition. Potency, µM (series often up to 57.5 µM), without a hit: at the top dose activity change, negative = inhibition, actives largely listed as inhibitors. AID 588342, 2011;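 note: plate controls were vehicle for no effect and reference inhibitor for full effect; nearly all actives have a fitted effect of over 55% in size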
Target sequence (P08659 whole entry, looked up): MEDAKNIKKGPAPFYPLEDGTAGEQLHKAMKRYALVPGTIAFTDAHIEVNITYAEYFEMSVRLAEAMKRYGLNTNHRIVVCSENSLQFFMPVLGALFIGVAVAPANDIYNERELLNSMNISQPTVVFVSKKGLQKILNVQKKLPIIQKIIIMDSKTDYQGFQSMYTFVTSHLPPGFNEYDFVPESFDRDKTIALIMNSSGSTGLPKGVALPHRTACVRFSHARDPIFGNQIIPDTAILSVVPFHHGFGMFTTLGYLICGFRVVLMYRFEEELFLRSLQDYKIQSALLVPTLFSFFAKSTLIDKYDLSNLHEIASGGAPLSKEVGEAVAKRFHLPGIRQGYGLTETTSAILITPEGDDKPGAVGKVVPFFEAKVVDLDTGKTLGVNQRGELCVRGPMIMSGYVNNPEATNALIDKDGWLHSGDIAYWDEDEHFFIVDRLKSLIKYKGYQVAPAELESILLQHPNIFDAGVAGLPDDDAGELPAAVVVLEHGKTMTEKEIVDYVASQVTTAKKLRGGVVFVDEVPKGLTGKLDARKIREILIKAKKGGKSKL
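Purified P. pyralis luciferase, 10 nM final, with Km-level 10 uM D-luciferin and 10 uM ATP in 50 mM Tris acetate pH 7.5, 10 mM Mg acetate, 0.01% Tween-20, 0.05% BSA; 6-point qHTS titration about 60 µM downward; luminescence read.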
ELG1 genotoxic = qHTS screen for small molecules that induce genotoxicity in human embryonic kidney (HEK293T) cells expressing luciferase-tagged ELG1; Potency, µM (highest dose often 46 µM), for the others: at the highest dose activity change, positive = activation, hits mostly activators; AID 504466, 2011; hit rate 1.3% among 330,000; HEK293T ELG1-luciferase reporter, luminescence, 16 h; note: % of control where 0% means no effect; nearly all actives have a fitted effect of over 60% in size
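Luminescence read-out: rising ELG1-luciferase signal, reflecting elevated ELG1 protein under genetic stress, flags genotoxic compounds. Cells were treated for 16 hr at 37 °C before ONE-Glo detection.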
SMN2 splice up = qHTS Assay for Enhancers of SMN2 Splice Variant Expression. Potency, µM (highest dose often 46.1 µM), inactives show at the highest dose activity change, positive = activation, usual class: activators. hit rate 2.8% among 210,000. HEK293 SMN2-luciferase splicing reporter, luminescence, 30-36 h; note: % of control where 0% means no effect; nearly all actives have a fitted effect of over 55% in size
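HEK293 cells carry an SMN2 […]–luciferase reporter in which exon 7 inclusion puts luciferase in frame. Cells were plated 10-12 h before compound addition, then incubated 30-36 h at 37C. ONE-Glo luminescence was read; sodium butyrate at 4.5 mM final served as control.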
p53 reactivator = qHTS assay for re-activators of p53 using a Luc reporter; H1299 p53-A138V BP100-luciferase reporter, luminescence, 24 h; Potency, µM (highest dose often 92.2 µM), without a hit: at the highest dose activity change, positive = activation, most hits filed as activators; hit rate 0.063% among 320,000; note: % of control where 0% means no effect; nearly all actives have a fitted effect of over 45% in size
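H1299 (p53-null), stable ts p53-A138V + BP100-Luc; 1000 cells/well, Opti-MEM/10% FBS; cpd 4 pt, 1:5; 24 h, 37 deg C, 5% CO2; detection reagent 10 min RT; luminescence.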
NPC1 prom act = qHTS Assay for NPC1 Promoter Activators; Huh7 NPC1 promoter luciferase reporter, 24 h; hit rate 2.4% among 320,000; Potency, µM (series often up to 9.22 µM), without a hit: at the top dose activation, hits mostly activators; AID 485313, 2010; note: % of control where 0% means no effect; nearly all actives have a fitted effect of over 60% in size
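Stably transfected Huh7 (NPC1 promoter→luciferase), 1500 cells/well in Opti-MEM + 10% FBS, 2 h settle, then compound 24 h at 37 °C. Luminescence after 10 min with Amplite reagent.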
Rab9 prom act = qHTS Assay for Rab9 Promoter Activators. hit rate 2.8% among 320,000. Potency, µM (doses to about 9.22 µM), inactives show at the highest dose activation, negative = inhibition, hits mostly activators. AID 485297, 2010. Huh7 Rab9 promoter-luciferase reporter, luminescence, 24 h; note: % of control where 0% means no effect; nearly all actives have a fitted effect of over 60% in size
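Huh7 reporter line, Rab9 promoter upstream of luciferase. Compound exposure 24 h at 37 °C in reduced-serum medium with 10% FBS. Read-out: luminescence.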
Active calls of the source: *; ? = inconclusive; nt = not tested or not shown; [ ] = remark or other dose. Calls come from the whole dose curve; as a rule, active = well fitted curve in the direction sought with a large enough effect; inconclusive = small, poorly fitted or top-dose-only effect, or another doubt; inactive = no such curve, though single readings can be large; an effect the other way counts as inactive or inconclusive. Potency is the fitted concentration of half-maximal effect.

SMILES	FLuc counter	ELG1 genotoxic	SMN2 splice up	p53 reactivator	NPC1 prom act	Rab9 prom act
Cn1c(=NC(=O)c2ccc(S(=O)(=O)N3CCCC3)cc2)sc2cc(F)ccc21	0%	nt	-1%	nt	nt	nt
Cc1cc(=O)[nH]c(N/N=C/c2ccc(N(C)C)cc2)n1	?	9%	nt	4%	8%	0%
CCCCc1ccc(NC(=O)OC)cc1	17µM*	8%	-13%	7%	13%	15%
COc1ccc(-c2cc(C(=O)Oc3ccc(C)cc3)c3cc(C)ccc3n2)cc1	-17%	nt	-3%	nt	nt	nt
COc1ccc(-c2nc(CCl)cs2)cc1	9.5µM*	?	5%	14%	18%	?
Cc1ccc(NC(=S)N2CCc3[nH]c4ccccc4c3C2)cc1	-19%	0%	nt	1%	1%	0%
CCCCOC(=O)c1ccc(NC(=O)Cc2coc3ccc(C(C)C)cc23)cc1	1%	nt	6%	nt	nt	nt
Cc1[nH]n(-c2ccccc2)c(=O)c1N=Nc1ccc(F)cc1	2.7µM*	?	nt	14%	28%	?
CC(=O)c1sc2nsc(SCCN3CCOCC3)c2c1N	-19%	6%	nt	4%	1%	16%
Cc1ccccc1CSc1ccc(-c2ccc3c(c2)OCO3)nn1	7.6µM*	?	nt	nt	24%	?
NS(=O)(=O)c1ccc(NC(=O)COC(=O)C2CC2)cc1	nt	5%	nt	5%	nt	nt
Cc1ccc2nc(NC(=O)c3ccc(Cl)s3)sc2c1	1.7µM*	4.6µM*	13µM*	?	1µM*	0.56µM*
CCOc1cc(C(=O)N(Cc2nc(-c3ccc(C)cc3)no2)C(C)C)cc(OCC)c1OCC	-11%	nt	1%	nt	nt	nt
COc1ccc(NC(=O)N2CCCC3(CCN(C(=O)c4csnn4)CC3)C2)cc1	nt	nt	-6%	nt	nt	nt
C[n+]1cccc(C(=O)N/N=C/c2ccc3c(c2)OCO3)c1	3%	2%	nt	4%	-3%	0%
CCCC(C)NC(=O)c1ccc(-c2ccccc2)cc1 (centres undefined)	?	?	nt	13%	?	1.8µM*
COc1ccccc1-c1c(C)nn2c(N)c(-c3ccccc3)cnc12	19µM*	0%	nt	7%	12%	15%
CCOc1cccc(-c2csc(C3COc4ccccc4O3)n2)c1 (centres undefined)	2.1µM*	?	4µM*	26%	?	4µM*
CCc1ccc(NC(=O)c2cnc3scc(C)n3c2=O)cc1	?	18µM*	8.9µM*	15%	?	4.5µM*
CN(C(=O)c1ccc(NC(=O)Cc2ccc(NC(=O)C3CCCN(C(=O)C4CC4)C3)cc2)cc1)C1CC1 (centres undefined)	?	5%	nt	6%	0%	0%
CN1c2ccccc2C(=O)/C(=C\Nc2ccc(F)cc2F)S1(=O)=O	2.4µM*	0%	nt	3%	2%	-1%
CC(=O)CCSc1nnc(-c2cccc(S(=O)(=O)N3CCOCC3)c2)o1	5%	1%	nt	4%	2%	2%
Cc1nc(-c2ccc(S(=O)(=O)N3CCN(c4cccc(C(F)(F)F)c4)CC3)cc2)co1	-5%	nt	nt	nt	nt	nt
CC(=O)c1cccc(NC(=O)C(OC(=O)/C=C/c2ccc3c(c2)OCO3)c2ccccc2)c1 (centres undefined)	13µM*	27%	0%	10%	7%	1%
Clc1cccc(Cl)c1C(Nc1nncs1)Nc1nncs1	nt	nt	4%[9.22 µM]	nt	nt	nt
SMILES	FLuc counter	ELG1 genotoxic	SMN2 splice up	p53 reactivator	NPC1 prom act	Rab9 prom act
Cc1cc2nc(-c3ccc(SCC(=O)N4CCN(C(=O)c5ccco5)CC4)nc3)[nH]c2cc1C	0.48µM*	-5%	7.9µM*	8%	3.5µM*	3.5µM*
Cc1[nH]n(-c2ccccc2)c(=O)c1N=Nc1cccc(Cl)c1	9.5µM*	16%	nt	0%	?	17%
CCN(C(=O)COC(=O)c1ccc(C=O)cc1)c1c(N)n(Cc2ccccc2)c(=O)[nH]c1=O	1%	0%	nt	-7%	?	-2%
Oc1ccc2ccccc2c1CN(Cc1c(O)ccc2ccccc12)C1CCCCC1	nt	nt	-11%[9.22 µM]	nt	nt	nt
C/C(=N\Nc1cc(N2CCOCC2)ncn1)c1cccc([N+](=O)[O-])c1	-18%	1%	11µM*	-1%	18%	21%
Cc1oc(-c2ccc(Cl)cc2)nc1CN1CCCC(C(=O)NCCc2ccc(Cl)cc2)C1 (centres undefined)	?	nt	4%	nt	nt	nt
COc1ccc(-c2cnnc(N/N=C/c3ccc(O)cc3)n2)cc1	1.7µM*	?	27%	12%	0%	18%
O=C(c1ccc2oc(CCCc3ccccc3)nc2c1)N1CCCC1	8.5µM*	9.2µM*	nt	?	3.2µM*	1.8µM*
O=C(O)COc1ccccc1/C=N/NC(=O)c1cc(-c2ccccc2)nc2ccccc12	2.7µM*	0%	nt	-1%	0%	-2%
COc1ccc(C(=O)OCC(=O)Nc2c(C)n(C)n(-c3ccccc3)c2=O)cc1	nt	1%	nt	-2%	nt	nt
N#C/C(C(=O)Nc1ccc(Cl)cc1)=C(/S)Nc1ccccc1	15µM*	-3%	nt	9%	0%	-1%
Nc1ccc2oc(-c3cccs3)nc2c1	12µM*	9.2µM*	nt	?	3.2µM*	3.5µM*
CCN(C(=O)c1cc2cc3ccc(C)cc3nc2o1)c1ccc(OC)cc1	?	15%	-35%	6%	2%	-3%
COc1cccc(-c2nnc3n(Cc4ccccc4Cl)c(=O)c4ccccc4n23)c1O	0%	nt	nt	nt	nt	nt
CC1CCc2sc(C(=O)N3CCC(C(N)=O)CC3)cc2C1 (centres undefined)	17µM*	?	nt	?	0.4µM*	0.5µM*
COc1ccccc1/C=C/c1nc(C#N)c(N2CCN(C)CC2)o1	3%	nt	5%	nt	nt	nt
COc1ccc(NC(=O)C2C3C=CC(C3)C2C(=O)O)cc1 (centres undefined)	-2%	-2%	nt	0%	1%	0%
COc1ccccc1-c1nnc(SCC(=O)c2ccc(F)cc2)n1-c1ccccc1	-19%	nt	-2%	nt	nt	nt
N#Cc1cccc(NC(=O)COC(=O)c2ccc[n+]([O-])c2)c1	nt	2%	nt	1%	nt	nt
Cc1ccc(-c2nc3cc(NS(=O)(=O)c4ccc(C)cc4)ccc3o2)cc1	?	6%	-8%	-10%	-1%	6%
c1ccc(-c2nnc(-c3ccccn3)nc2NC2CCCCC2)cc1	-2%	-3%	-80%	35µM*	-13%	-19%
